HCV inh: blocks hepatitis C virus; Huh7.5.1 HCVcc-Cre infection, luciferase reporter, 44 h; Potency, µM (doses to about 41.8 µM), hits mostly inhibitors; actives 3.4% (n = 340,000)
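1,000 cells/well; 4 h culture; + compound; + HCVcc-Cre (~0.5 moi); 44 h; luciferase substrate, RT 15 min; read 15 sec.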
Pf growth 96h: P. falciparum growth inhibition at 96 hour, primary screen for plastid delayed-death inhibitors; P. falciparum luciferase reporter growth, 96 h; Potency, µM (highest dose often 28.7 µM), most hits filed as inhibitors; actives 6.9% (n = 320,000)
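P. falciparum expressing integrated firefly luciferase, in erythrocytes at 2% hematocrit, 0.05% parasitemia, incubated with compounds 96 h at 37 C, 5% CO2. Growth inhibition read as loss of luminescence; two-generation exposure targets delayed-death apicoplast inhibitors.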
AMA1 RON2 block: inhibitors of Plasmodium falciparum AMA1-RON2 interaction; AID 720542; Potency, µM (titrated, usually from 58.2 µM), usual class: inhibitors; AlphaScreen AMA1-biotinylated RON2 peptide binding; actives 0.2% (n = 360,000); note: nearly all actives have a fitted effect of over 45% in size
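AMA1 (3D7) with his tag at 25 nM final met compounds first, then biotinylated RON2 peptide at 25 nM; detection used donor plus acceptor beads, 10 µg/mL apiece, read by AlphaScreen after 30 min at room temperature.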
AmpC no deterg: blocks E. coli AmpC beta-lactamase in detergent-free assay; P00811; AmpC nitrocefin hydrolysis, absorbance 480 nm, 0.0001% Triton; Potency, µM (series often up to 57.1 µM), most hits filed as inhibitors; actives 0.52% (n = 330,000); AID 485341; note: nearly all actives have a fitted effect of over 20% in size
Target sequence (P00811 whole entry, looked up): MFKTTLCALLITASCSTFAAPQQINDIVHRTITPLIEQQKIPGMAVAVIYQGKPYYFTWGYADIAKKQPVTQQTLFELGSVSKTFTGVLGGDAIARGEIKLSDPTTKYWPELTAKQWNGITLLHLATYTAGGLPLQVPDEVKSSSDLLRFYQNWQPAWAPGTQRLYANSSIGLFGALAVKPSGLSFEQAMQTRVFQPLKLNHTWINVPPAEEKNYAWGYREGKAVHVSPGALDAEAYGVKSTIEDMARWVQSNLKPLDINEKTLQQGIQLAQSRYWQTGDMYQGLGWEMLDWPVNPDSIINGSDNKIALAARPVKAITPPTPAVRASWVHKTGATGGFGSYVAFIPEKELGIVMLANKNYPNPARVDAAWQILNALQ
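AmpC (5.3 nM in the dispensed reagent) in 20 mM phosphate pH 7.0 with 0.01% (detergent screen) or 0.0001% Triton X-100 was preincubated with compounds for 15 min at room temperature. Nitrocefin was then added from an 800 uM solution, and hydrolysis was followed at 480 nm.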
AmpC detergent: AmpC beta-lactamase inhibition with detergent present | actives 0.041% (n = 370,000) | Potency, µM (highest dose often 114 µM), actives largely listed as inhibitors | AmpC hydrolysis of nitrocefin, absorbance 480 nm, 0.01% Triton | P00811; note: nearly all actives have a fitted effect of over 25% in size
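AmpC (5.3 nM in the dispensed reagent) in 20 mM phosphate pH 7.0 with 0.01% (detergent screen) or 0.0001% Triton X-100 was preincubated with compounds for 15 min at room temperature. Nitrocefin was then added from an 800 uM solution, and hydrolysis was followed at 480 nm.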
Pf growth 48h: P. falciparum growth inhibition at 48 hours (one generation); actives 5.9% (n = 310,000); Potency, µM (series often up to 28.7 µM), actives largely listed as inhibitors; P. falciparum luciferase growth in erythrocytes, 48 h
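Firefly luciferase activity from engineered P. falciparum reports growth; inhibitors lower the luminescent signal. Cultures contained 2% hematocrit erythrocytes at 0.1% final parasitemia.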
Hits are given with their value; – = inactive; ? = inconclusive; · = not tested or not shown; [ ] = another dose, or the depositor's remark. Compounds with a hit are over-represented: about 11% of the library has one in this group of screens. Calls come from the whole dose curve; as a rule, active = well fitted curve in the direction sought with a large enough effect; inconclusive = small, poorly fitted or top-dose-only effect, or another doubt; inactive = no such curve, though single readings can be large; an effect the other way counts as inactive or inconclusive.

SMILES	HCV inh	Pf growth 96h	AMA1 RON2 block	AmpC no deterg	AmpC detergent	Pf growth 48h
CCN(CC)c1ccc(C(=O)N2CCC(c3c[nH]c4ccccc34)(c3c[nH]c4ccccc34)CC2)cc1	·	·	·	·	–	·
O=C1C=C(Nc2ccccc2C(=O)O)c2ccccc2C1=O	–	–	–	–	–	–
Cc1ccc2occ(CC(=O)N(Cc3ccccc3Cl)C3CCS(=O)(=O)C3)c2c1 (stereo not drawn)	·	·	·	·	–	·
CC(C)C(=O)Nc1cccc(C(=O)Nc2nnc(C(F)(F)F)s2)c1	·	·	·	·	–	·
CC(C)(C)NC(=O)C(c1ccc(O)cc1)N(Cc1ccco1)C(=O)Cn1nnc(-c2cccs2)n1 (stereo not drawn)	–	–	–	–	–	13µM
COCC(C)n1c(C)cc(C(=O)COc2ccc(S(=O)(=O)N3CCOCC3)cc2Cl)c1C (stereo not drawn)	14µM	·	–	–	?	13µM
Cc1cc(C)c2c(=O)n(CC(=O)Nc3cccc(F)c3)sc2n1	?	–	–	?	79µM	–
CC(=O)NC1C(=O)N(CCc2ccccc2)c2ccc(Br)cc21 (stereo not drawn)	–	1.9µM	–	–	–	·
Cc1cc(/C=N\NC(=O)COc2cccc3cccnc23)c(C)n1-c1ccccc1	?	6.6µM	–	–	–	?
CCCNC(=O)c1ccc(COc2ccc(C(C)(C)C)cc2)o1	13µM	–	–	–	–	?
COc1ccc(C/C(N)=N/n2cnnc2)cc1	–	–	–	–	–	–
CC1CCCCN1CCCNC(=O)c1ccc2c(c1)sc1nc(-c3ccc(F)cc3)cn12 (stereo not drawn)	·	·	·	·	–	·
CCOc1ccc(OCC)c(NC(=O)CSc2nc3c(c(=O)n(C)c(=O)n3C)n2C(C)C)c1	10µM	3.3µM	–	–	–	4.1µM
CC1Cc2ccccc2N1C(=O)c1cccnc1 (stereo not drawn)	–	·	–	–	–	–
Cc1ccccc1C(=O)Nc1ccccc1C(=O)OCc1cc(=O)n2ccsc2n1	·	·	·	·	–	·
O=C(Nc1cc(Cl)ccc1N1CCOCC1)c1ccc(N2CCCCC2)c([N+](=O)[O-])c1	?	·	–	·	·	·
O=C(N/N=C/c1ccc2c(c1)OCO2)c1cc(-c2ccco2)nc2ccccc12	?	–	–	–	–	–
COc1ccc(N(Cc2cccs2)C(=O)COc2ccc(C(C)C)cc2)cc1	·	·	·	·	–	·
COc1ccc(-c2cc(C(=O)N3CCCCCC3)c3cc(C)ccc3n2)cc1	?	13µM	–	–	–	?
Cc1c2ccncc2cc2c1[nH]c1ccccc12	6.3µM	·	–	·	·	·
COc1ccc(OC)c(NC(=O)Cn2nc3c(cc2=O)CCCC3)c1	·	·	·	·	–	·
Cc1nc(NC(=O)c2ccccc2)sc1-c1csc(NCc2ccccc2)n1	?	·	–	–	–	?
COc1ccc(NC(=S)NC(NC(=O)CCl)C(Cl)(Cl)Cl)c([N+](=O)[O-])c1 (stereo not drawn)	?	–	–	–	–	–
CCN(CC)C(=O)CSc1nc2ccccc2c(=O)n1CCC(=O)NCc1ccc(F)cc1	?	?	–	–	–	9.3µM
Cc1ccc(Nc2nc(OC(C(F)(F)F)C(F)(F)F)nc(N3CCOCC3)n2)cc1	–	?	–	–	–	?
SMILES	HCV inh	Pf growth 96h	AMA1 RON2 block	AmpC no deterg	AmpC detergent	Pf growth 48h
COc1ccccc1CNC(=O)CCCCn1c(=O)c2ccccc2n(Cc2ccccc2F)c1=O	·	·	·	·	–	·
COCCCN(C(=O)CCOc1ccccc1C)c1c(N)n(Cc2ccccc2)c(=O)[nH]c1=O	–	?	–	–	–	13µM
COc1ccc2c(=O)c3c(=O)n(Cc4ccco4)c(-c4ccccc4)nc3oc2c1	?	·	–	–	–	12µM
CCCOc1ccc(C(=O)NCC2OCCc3ccccc32)cc1 (stereo not drawn)	·	·	·	·	–	·
COc1ccc(-c2csc3ncnc(N4CCN(c5ccccc5O)CC4)c23)cc1	?	–	–	–	–	–
CCOc1ccc(CSCCNC(=S)Nc2ccc(OC)cc2)cc1	10µM	?	–	–	–	8.3µM
O=C(CSc1ccc(Cl)cc1)Nc1ccc(N2CCN(C(=O)c3ccco3)CC2)cc1	–	·	–	–	–	11.7µM
O=C(Cn1c(=O)n(-c2ccccc2Cl)c(=O)c2sc3ccccc3c21)N1CCCC1	·	·	·	·	–	·
COc1ccccc1N1CCN(C(=O)c2cc(S(=O)(=O)N3CCC(C)CC3)cn2C)CC1	·	·	·	·	–	·
COc1ccc(CC(=O)NC2CC(=O)N(c3ccc(C)c(C)c3)C2)cc1OC (stereo not drawn)	·	·	·	·	–	·
CCCn1nc(NC(=O)c2cccs2)c2cc3cc(C)ccc3nc21	22.4µM	–	–	–	–	?
COc1ccc(C2CC(c3ccccc3)Nc3nc(NC(=O)c4ccco4)nn32)cc1 (stereo not drawn)	–	?	–	–	–	·
C[C@H]1CN=C(N(C)C)N1CCC1CCCC1	–	?	–	–	?	?
COc1ccccc1NS(=O)(=O)c1cccc(C(=O)N/N=C/c2ccc3c(c2)OCCO3)c1	–	–	–	–	–	–
CN(C)C1=NC[C@H](Cc2ccccc2)N1CCC1CCCC1	?	?	–	–	–	10.4µM
CC(C)C[C@@H](COCc1cccc(C(F)(F)F)c1)N1CCN(C(=O)c2ccc(C(F)(F)F)cc2)CCC1=O	·	·	–	·	·	·
CC(=O)Nc1ccc(OCC(O)Cn2c3ccccc3c3ccccc32)c(C)c1 (stereo not drawn)	?	10.4µM	–	–	?	?
COc1ccc(-c2cc(CNC(=O)CCl)on2)cc1	?	1.5µM	–	–	?	2.9µM
COc1cc(CNC(C)c2ccccc2)c(Br)cc1OCC(N)=O (stereo not drawn)	–	8.3µM	–	–	–	·
O=C(N/N=C/c1ccco1)c1cc(-c2ccccc2)nc2ccccc12	–	?	–	?	–	–
CCOC(=O)c1cc2c(=O)n3ccccc3nc2n(C(C)C)c1=NC(=O)c1cc2ccccc2o1	·	·	·	·	–	·
COc1ccc2oc(=O)cc(CN3CCN(c4ccc(F)cc4)CC3)c2c1	·	·	·	·	–	·
CCOC(=O)c1sc2ncc([N+](=O)[O-])cc2c1N	–	–	–	–	–	–
OC(CNCCNc1ncccc1C(F)(F)F)Cn1ccc2ccccc21 (stereo not drawn)	?	1.85µM	–	–	–	1.47µM
Cc1ccc(N=C2SC(C(=O)Nc3ccc(OC(F)(F)F)cc3)C(N)=C2C(=O)Nc2c(C)cc(C)cc2C)cc1 (stereo not drawn)	?	11.7µM	–	–	–	?
CCOC(=O)c1sc(NC(=S)NC(=O)c2ccc(OC)cc2)nc1C	?	2.94µM	–	–	–	–
COC(=O)c1c(NC(=O)CN2C(=O)NC3(CCc4ccccc4C3)C2=O)sc2c1CCCCC2 (stereo not drawn)	?	–	–	3.5µM	–	–
COc1ccc(-c2noc(N3CCN(c4cccc(Cl)c4)CC3)n2)cc1OC	·	·	·	·	–	·
